Settings in all cases: incubation time: 27 h, anaerobic, 37 °C;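 for the amine columns active = adjusted P below 0.05 in both replicates with a change the same way and a mean fold change under 0.8 or over 1.25; inactive = the rest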
Assay [1] relates to Clostridium sporogenes DSM 1664. The experiment in a line: growth (OD595) fold change vs plate DMSO controls (fold change (ratio)); higher = more growth. In short, it runs like this: (§1)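 Growth is the fold change relative to the median of plate DMSO controls. Readings came from anaerobic mGAM cultures in 96-well plates grown for 27 h at 37 °C and read at 595 nm. They were blank-subtracted, corrected for compound background with 20 µM compound solutions in water, and converted to OD with a calibration factor of 5. Values are means of 2 biological replicates, and fold changes above 1.5 were set to NA.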

The test system of assay [2] is Escherichia coli IAI1. The description is as above. In short, it runs like this: as §1
Assay [3] concerns Klebsiella aerogenes DSM 30053. Described as above. The method, boiled down:
as §1

In assay [4] the test system is Ruminococcus gnavus DSM 108212. Described as above. In short, it runs like this:
as §1

For assay [5], the system named is Klebsiella aerogenes DSM 30053. The experiment in a line: fold change of Histamine concentration vs plate DMSO controls (fold change (ratio)); higher = more amine produced, active = hit call of the paper (significant change in both replicates, either direction). The method, boiled down: (§2)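 Using LC–triple-quadrupole MS with dynamic MRM, amines were quantified against external calibration curves and corrected for drift within each batch. Samples were whole anaerobic mGAM cultures of four gut strains, grown 27 h at 37 °C from OD 0.1 before 1:1 dilution, extracted with cold acetonitrile/methanol containing 0.1% formic acid and centrifuged. Compounds were present at 20 µM final (sweeteners at 50 µM final). The numbers are fold changes versus plate DMSO controls, each the mean of 2 biological replicates.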

Assay [6] deals with Clostridium sporogenes DSM 1664. The assay is described as follows: fold change of Tryptamine concentration vs plate DMSO controls (fold change (ratio)); higher = more amine produced, active = hit call of the paper (significant change in both replicates, either direction). In short, it runs like this: as §2
The test system of assay [7] is Ruminococcus gnavus DSM 108212. The description is as above. The method, boiled down: as §2
Assay [8] deals with Escherichia coli IAI1. The experiment in a line: fold change of Putrescine concentration vs plate DMSO controls (fold change (ratio)); higher = more amine produced, active = hit call of the paper (significant change in both replicates, either direction). In short, it runs like this:
as §2

Assay [9] deals with Klebsiella aerogenes DSM 30053. Described as above. The method, boiled down: as §2
The subject of assay [10] is Escherichia coli IAI1. The assay is described as follows: fold change of Cadaverine concentration vs plate DMSO controls (fold change (ratio)); higher = more amine produced, active = hit call of the paper (significant change in both replicates, either direction). In short, it runs like this:
as §2

Assay [11] concerns Klebsiella aerogenes DSM 30053. Described as above. The method, boiled down: as §2
The subject of assay [12] is Ruminococcus gnavus DSM 108212. The experiment in a line: fold change of 2-Phenylethylamine concentration vs plate DMSO controls (fold change (ratio)); higher = more amine produced, active = hit call of the paper (significant change in both replicates, either direction). In short, it runs like this:
as §2

Structures can show the parent of a compound that is named as a salt.

Regarding `CCN(CCO)CCCC(C)Nc1ccnc2cc(Cl)ccc12` (centres undefined) [Hydroxychloroquine sulfate] (20 µM), the growth came out at 1.08 in assay [1], 0.955 in the assay with Escherichia coli IAI1 [2], 0.95 in assay [3] and 0.855 in assay [4]. For the same molecule, the “fold change of Histamine concentration” value in assay [5] is 1.09 (inactive). Also, the “fold change of Tryptamine concentration” value in assay [6] was 0.967 (inactive); in assay [7] it was 0.991 (inactive). Moreover, the “fold change of Putrescine concentration” value is 0.915 (inactive) with Escherichia coli IAI1 [8] and 1.04 (inactive) in assay [9]. Moreover, the “fold change of Cadaverine concentration” value with Escherichia coli IAI1 [10] was 0.999 (inactive); in assay [11], 0.982 (inactive). Also, the “fold change of 2-Phenylethylamine concentration” value in [12] is 1.02 (inactive).

As for `CCN1CCC[C@H]1CNC(=O)c1c(OC)ccc(Br)c1OC` [Remoxipride hydrochloride] (20 µM), the growth in assay [1] stood at 1.09; in the assay on Escherichia coli IAI1 [2] it was 1.03; in assay [3], 0.988; in assay [4] it was 1.01. The “fold change of Histamine concentration” value in [5] is 1.04 (inactive). For the same molecule, the “fold change of Tryptamine concentration” value in assay [6] is 0.946 (inactive); in assay [7] it was 0.945 (inactive). Moreover, the “fold change of Putrescine concentration” value in the assay with Escherichia coli IAI1 [8] is 0.998 (inactive); in [9], 1.02 (inactive). Also, the entries for the “fold change of Cadaverine concentration” value (in the assay with Escherichia coli IAI1 [10]; in [11]) were 1.03 (inactive) and 0.989 (inactive), respectively. For the same molecule, the “fold change of 2-Phenylethylamine concentration” value in assay [12] is 0.92 (inactive).

As for `CC(C)(CO)[C@@H](O)C(=O)NCCCC(=O)O` [Hopantenate calcium] (20 µM), the growth in assay [1] is 1.07; in the assay with Escherichia coli IAI1 [2] it was 0.997; in assay [3], 0.983; in [4] it was 1.05. Also, the “fold change of Histamine concentration” value in [5] was 1.03 (inactive). Besides, the “fold change of Tryptamine concentration” value in [6] was 1.02 (inactive); in assay [7], 1.04 (inactive). For the same molecule, the “fold change of Putrescine concentration” value in the assay on Escherichia coli IAI1 [8] was 1.01 (inactive); in [9] it was 0.995 (inactive). The “fold change of Cadaverine concentration” value in the assay with Escherichia coli IAI1 [10] was 1.03 (inactive); in assay [11], 0.988 (inactive). Also, the “fold change of 2-Phenylethylamine concentration” value in [12] was 1.03 (inactive).

`CCC(C)n1ncn(-c2ccc(N3CCN(c4ccc(OCC5COC(Cn6cncn6)(c6ccc(Cl)cc6Cl)O5)cc4)CC3)cc2)c1=O` (centres undefined) [Itraconazole] (20 µM): the growth in assay [1] turned out to be 1.03; with Escherichia coli IAI1 [2], 0.985; in assay [3], 1.03; in [4], 0.531. In addition, the “fold change of Histamine concentration” value in [5] was 1.13 (inactive). In addition, the “fold change of Tryptamine concentration” value in assay [6] is 1.02 (inactive); in assay [7] it was 1.05 (inactive). For the same molecule, the figures for the “fold change of Putrescine concentration” value (in the assay on Escherichia coli IAI1 [8]; in [9]) were 1.01 (inactive) and 1.03 (inactive), respectively. In addition, the “fold change of Cadaverine concentration” value was 1 (inactive) in the assay on Escherichia coli IAI1 [10] and 0.995 (inactive) in assay [11]. The “fold change of 2-Phenylethylamine concentration” value in [12] was 0.997 (inactive).

For the molecule `C[C@H]1C[C@H]2[C@@H]3CCC4=CC(=O)C=C[C@]4(C)[C@@]3(F)[C@@H](O)C[C@]2(C)[C@@]1(O)C(=O)CO` [Betamethasone] (20 µM), the growth in assay [1] amounted to 1.02; with Escherichia coli IAI1 [2] it was 1.02; in [3], 1.13; in assay [4], 1.11. Further, the “fold change of Histamine concentration” value in assay [5] was 0.976 (inactive). Moreover, the “fold change of Tryptamine concentration” value was 0.979 (inactive) in assay [6] and 1.01 (inactive) in assay [7]. In addition, the “fold change of Putrescine concentration” value is 1.07 (inactive) in the assay on Escherichia coli IAI1 [8] and 1.01 (inactive) in [9]. Further, the “fold change of Cadaverine concentration” value in the assay with Escherichia coli IAI1 [10] was 1.04 (inactive); in [11] it was 1.02 (inactive). For the same molecule, the “fold change of 2-Phenylethylamine concentration” value in assay [12] is 0.968 (inactive).

Consider `CCCCCCCC/C=C\CCCCCCCC(N)=O` [Oleamide] (20 µM), for which the growth in assay [1] was 0.884; in the assay with Escherichia coli IAI1 [2], 0.989; in [3], 1.01; in [4], 0.968. Also, the “fold change of Histamine concentration” value in [5] was 0.969 (inactive). Moreover, the “fold change of Tryptamine concentration” value in assay [6] was 1.01 (inactive); in [7], 0.895 (inactive). Moreover, the “fold change of Putrescine concentration” value with Escherichia coli IAI1 [8] was 1.02 (inactive); in assay [9] it was 1.01 (inactive). Further, the “fold change of Cadaverine concentration” value in the assay on Escherichia coli IAI1 [10] was 1.06 (inactive); in assay [11] it was 1 (inactive). Also, the “fold change of 2-Phenylethylamine concentration” value in assay [12] is 0.862 (inactive).

With `Cc1ccnc(NS(=O)(=O)c2ccc(N)cc2)n1` [Sulfamerazine] (20 µM), the growth in assay [1] was determined as 0.951; in the assay with Escherichia coli IAI1 [2], 1.06; in [3], 1.07; in [4], 1.06. In addition, the “fold change of Histamine concentration” value in assay [5] was 0.995 (inactive). Also, the results for the “fold change of Tryptamine concentration” value in assay [6] and in assay [7] were 0.975 (inactive) and 0.995 (inactive), respectively. Moreover, the “fold change of Putrescine concentration” value with Escherichia coli IAI1 [8] is 1 (inactive); in assay [9] it was 0.999 (inactive). For the same molecule, the “fold change of Cadaverine concentration” value was 1.01 (inactive) in the assay on Escherichia coli IAI1 [10] and 1.02 (inactive) in assay [11]. For the same molecule, in assay [12], the “fold change of 2-Phenylethylamine concentration” value is 0.97 (inactive).

Turning to `Cc1c(N(C)CS(=O)(=O)O)c(=O)n(-c2ccccc2)n1C` [Dipyrone sodium salt] (20 µM), the growth in assay [1] worked out at 1.02; in the assay on Escherichia coli IAI1 [2], 1.14; in [3], 1.07; in assay [4] it was 1.13. Also, the “fold change of Histamine concentration” value in [5] is 0.958 (inactive). In addition, the “fold change of Tryptamine concentration” value in [6] is 1.11 (inactive); in [7], 1.03 (inactive). In addition, the entries for the “fold change of Putrescine concentration” value (in the assay with Escherichia coli IAI1 [8]; in assay [9]) were 1.05 (inactive) and 0.957 (inactive), respectively. Moreover, the “fold change of Cadaverine concentration” value is 0.991 (inactive) with Escherichia coli IAI1 [10] and 1.02 (inactive) in assay [11]. Also, the “fold change of 2-Phenylethylamine concentration” value in [12] was 1 (inactive).

For `CCCCCCC[N+](CC)(CC)CCCCc1ccc(Cl)cc1` [Clofilium tosylate] (20 µM), the growth in assay [1] was found to be 1.2; in the assay with Escherichia coli IAI1 [2] it was 0.984; in assay [3] it was 1.07; in assay [4] it was 1.26. Further, the “fold change of Histamine concentration” value in assay [5] is 0.897 (inactive). For the same molecule, the “fold change of Tryptamine concentration” value was 1.32 (inactive) in assay [6] and 0.792 (inactive) in assay [7]. Besides, the “fold change of Putrescine concentration” value with Escherichia coli IAI1 [8] is 1.17 (inactive); in [9] it was 0.968 (inactive). Also, the “fold change of Cadaverine concentration” value is 0.947 (inactive) with Escherichia coli IAI1 [10] and 1.03 (inactive) in assay [11]. In addition, the “fold change of 2-Phenylethylamine concentration” value in assay [12] is 0.867 (inactive).

As for `Cc1ccc(=O)n(-c2ccccc2)c1` [Pirfenidone] (20 µM), the growth in [1] is 0.978; with Escherichia coli IAI1 [2], 0.995; in assay [3], 0.983; in assay [4], 0.984. Besides, in assay [5], the “fold change of Histamine concentration” value was 1.02 (inactive). Besides, the “fold change of Tryptamine concentration” value in assay [6] was 1.04 (inactive); in assay [7], 0.978 (inactive). In addition, the “fold change of Putrescine concentration” value (with Escherichia coli IAI1 [8]; in [9]) was 1.01 (inactive) throughout. In addition, the results for the “fold change of Cadaverine concentration” value (in the assay on Escherichia coli IAI1 [10]; in assay [11]) were 1.01 (inactive) and 0.981 (inactive), respectively. The “fold change of 2-Phenylethylamine concentration” value in assay [12] is 0.958 (inactive).

Turning to `CCC[C@@H]1C[C@@H](C(=O)N[C@@H]([C@H]2O[C@H](SC)[C@H](O)[C@@H](O)[C@H]2O)[C@H](C)Cl)N(C)C1` [Clindamycin hydrochloride] (20 µM), the growth in assay [1] amounted to 0.899; in the assay with Escherichia coli IAI1 [2], 0.682; in assay [3], 0.934; in assay [4], 0.134. The “fold change of Histamine concentration” value in [5] is 1.54 (inactive). The “fold change of Tryptamine concentration” value is 0.0905 (active) in assay [6] and 0.136 (active) in assay [7]. The results for the “fold change of Putrescine concentration” value (in the assay with Escherichia coli IAI1 [8]; in assay [9]) were 0.4 (inactive) and 0.537 (inactive), respectively. Also, the figures for the “fold change of Cadaverine concentration” value (with Escherichia coli IAI1 [10]; in [11]) were 0.844 (inactive) and 0.932 (inactive), respectively. The “fold change of 2-Phenylethylamine concentration” value in [12] is 0.125 (active).

On to `CC(CN(C)C)CN1c2ccccc2CCc2ccccc21` (centres undefined) [Trimipramine maleate salt] (20 µM), for which the growth was 0.87 in assay [1], 0.987 with Escherichia coli IAI1 [2], 0.974 in [3] and 0.826 in [4]. Moreover, the “fold change of Histamine concentration” value in assay [5] was 0.994 (inactive). Moreover, the figures for the “fold change of Tryptamine concentration” value in assay [6] and in [7] were 0.985 (inactive) and 0.998 (inactive), respectively. The “fold change of Putrescine concentration” value was 0.961 (inactive) with Escherichia coli IAI1 [8] and 1.01 (inactive) in [9]. In addition, the “fold change of Cadaverine concentration” value in the assay with Escherichia coli IAI1 [10] is 1.04 (inactive); in assay [11], 1 (inactive). Moreover, in assay [12], the “fold change of 2-Phenylethylamine concentration” value is 1.02 (inactive).

The values are drawn from the supplement of paper PMC12494721.
